# Inconclusive results are not listed. Active and inactive are the calls of the source.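 How the source made its calls: active means falling viability signal at all three exposure times, each curve midpoint within twice the top tested dose; inconclusive means exposure times disagree or curves are weak or poorly fitted; inactive means all exposure times inactive, including rising signal.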
# Experiment: cytotoxicity in SNB-75 CNS cells – cell-based, Alamar Blue fluorescence, 8-48 h, dry powder, mechanism study for HRAS target identification, late-stage follow-up (AID 720613)
row,SMILES,outcome
1,Cc1onc(C(=O)N2CCN(C(c3ccncc3)c3ccncc3)CC2)c1[N+](=O)[O-],inactive
2,CCC(=O)N(c1ccc(OC)c(Cl)c1)C(C(=O)NCCc1ccccc1)c1cccs1 (configuration not stated),inactive

# — PubChem BioAssay AID720613 (Broad Institute, 2013)
